Measured values reported in PubChem BioAssay (EPA / NIEHS).
Results filed as inconclusive are left out. The source made the active and inactive calls. The calls were made as follows: active = hit-call score of the fitted dose curve at least 0.9, where 1 is the maximum; inconclusive = response in the unintended direction; inactive = score below 0.9.

Key:
[1] = target: human Mitogen- and Stress-activated Protein Kinase-1 (Msk1), RPS6KA5 (gene 9252) (UniProt O75582); experiment: NVS_ENZ_hMsk1: NovaScreen (NVS) Enzymatic Assay for human Mitogen- and Stress-activated Protein Kinase-1 (Msk1) (AID 2283187)
Chain of human Mitogen- and Stress-activated Protein Kinase-1 (Msk1), RPS6KA5 (gene 9252) (O75582 whole entry, looked up): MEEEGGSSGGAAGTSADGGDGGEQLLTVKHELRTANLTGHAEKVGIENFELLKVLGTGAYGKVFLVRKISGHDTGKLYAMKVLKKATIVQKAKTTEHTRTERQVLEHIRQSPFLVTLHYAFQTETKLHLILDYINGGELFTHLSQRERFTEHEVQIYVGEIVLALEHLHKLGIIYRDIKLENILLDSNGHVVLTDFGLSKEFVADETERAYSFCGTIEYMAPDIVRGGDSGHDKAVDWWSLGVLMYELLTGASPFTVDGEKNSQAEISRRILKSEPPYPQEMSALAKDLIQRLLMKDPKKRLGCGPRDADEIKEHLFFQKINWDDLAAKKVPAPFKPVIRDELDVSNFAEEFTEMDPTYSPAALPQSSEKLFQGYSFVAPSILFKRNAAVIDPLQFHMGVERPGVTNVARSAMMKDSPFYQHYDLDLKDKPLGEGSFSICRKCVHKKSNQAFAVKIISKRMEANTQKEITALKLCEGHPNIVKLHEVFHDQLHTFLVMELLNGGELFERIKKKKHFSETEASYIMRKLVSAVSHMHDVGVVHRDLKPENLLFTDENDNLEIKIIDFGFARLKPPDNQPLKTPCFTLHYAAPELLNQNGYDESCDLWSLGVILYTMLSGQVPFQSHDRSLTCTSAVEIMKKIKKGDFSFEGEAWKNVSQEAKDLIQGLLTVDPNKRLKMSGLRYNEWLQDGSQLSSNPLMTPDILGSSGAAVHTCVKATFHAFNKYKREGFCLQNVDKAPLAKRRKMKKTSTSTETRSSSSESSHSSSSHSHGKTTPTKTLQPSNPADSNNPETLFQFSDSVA
Procedure, shortened: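 Recombinant kinase with fluorescent substrate; product separated by electrophoretic mobility shift, read 1 h after dosing. Screened in duplicate at 25 uM; hits (e.g. ≥30% inhibition) tested in concentration–response up to 50 uM. DMSO baseline.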

[2] = target: human NIMA (Never In Mitosis Gene A)-Related Kinase 2 (NEK2), NEK2 (gene 4751) (UniProt P51955); experiment: NVS_ENZ_hNEK2: NovaScreen (NVS) Enzymatic Assay for human NIMA (Never In Mitosis Gene A)-Related Kinase 2 (NEK2) (AID 2283188)
Chain of human NIMA (Never In Mitosis Gene A)-Related Kinase 2 (NEK2), NEK2 (gene 4751) (P51955 whole entry, looked up): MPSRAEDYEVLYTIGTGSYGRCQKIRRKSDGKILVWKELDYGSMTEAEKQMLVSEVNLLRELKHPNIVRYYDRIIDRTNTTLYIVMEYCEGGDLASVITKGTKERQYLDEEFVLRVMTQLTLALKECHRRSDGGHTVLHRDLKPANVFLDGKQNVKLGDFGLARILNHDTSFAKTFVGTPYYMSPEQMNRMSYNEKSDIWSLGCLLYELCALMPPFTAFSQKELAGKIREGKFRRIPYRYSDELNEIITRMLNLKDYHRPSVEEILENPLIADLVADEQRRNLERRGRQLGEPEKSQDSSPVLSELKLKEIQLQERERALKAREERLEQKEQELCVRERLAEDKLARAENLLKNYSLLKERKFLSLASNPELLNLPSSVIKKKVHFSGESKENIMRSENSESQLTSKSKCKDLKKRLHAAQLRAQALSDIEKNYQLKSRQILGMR
Procedure: NVS_ENZ_hNEK2 is a biochemical, single-readout assay that uses extracted gene-proteins in a cell-free assay. Measurements were taken 1 hour after chemical dosing in a 384-well plate.NVS_ENZ_hNEK2 is one of one assay component(s) measured or calculated from the NVS_ENZ_hNEK2 assay. It is designed to make measurements of enzyme activity, a form of enzyme reporter, as detected with fluorescence intensity signals by Fluorescence and electrophoretic mobility shift technology.Data from the assay component NVS_ENZ_hNEK2 was analyzed into 1 assay endpoint. This assay endpoint, NVS_ENZ_hNEK2, was analyzed in the positive analysis fitting direction relative to DMSO as the negative control and baseline of activity. Using a type of enzyme reporter, loss-of-signal activity can be used to understand changes in the enzymatic activity as they relate to the gene NEK2. Furthermore, this assay endpoint can be referred to as a primary readout, because this assay has produced multiple assay endpoints where this one serves a enzymatic activity function. To generalize the intended target to other relatable targets, this assay endpoint is annotated to the kinase intended target family, where the subfamily is serine/threonine kinase. […]

SMILES	outcome [1]	outcome [2]
CCN(CC)N=O	inactive	
CCNS(=O)(=O)C(F)(F)C(F)(F)C(F)(F)C(F)(F)C(F)(F)C(F)(F)C(F)(F)C(F)(F)F	inactive	inactive
CCCCC(CC)COC(=O)c1ccc(C(=O)OCC(CC)CCCC)c(C(=O)OCC(CC)CCCC)c1 (centres undefined)		inactive
